Laboratory results from PubChem BioAssay.
Active and inactive are the calls of the source.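 Rule for the calls: active = fluorescence ratio normalized to control raised more than 50% in primary screen plus both repeat runs; inactive = the rest.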

These compounds were tested on TRPC4 beta (transient receptor potential cation channel C4), mouse (assay: TRPC4 cation channel opening, retest – cell-based, Fluo4 calcium, HEK293 TRPC4beta/mu-opioid, duplicates, 10 µM, confirmation (AID 2426;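 for activation: percent rise of integrated ratio over buffer wells lacking compound which define 0%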)). Details: Fluo4 calcium fluorescence, at 10 µM; hits give high values.

Compound	outcome	activation
CC(C)c1ccc(NC(=S)N(C)CCc2ccccn2)cc1	inactive	
CCN1CCN(c2ccc(S(=O)(=O)N3CCCCC3)cc2NC(=O)COc2ccccc2)CC1		157% (active)
COC(=O)c1ccccc1N=Nc1c(N)[nH][nH]c1=O		87% (active)
CCc1nc(NCCc2ccccn2)c2nnn(Cc3ccccc3F)c2n1		154% (active)
COC(=O)c1ccc(N2CCN(C)CC2)c(NC(=O)COc2ccccc2)c1		86% (active)
CCC1(c2ccc(F)cc2)NC(=O)N(CC(=O)c2cc(C)n(C3CC3)c2C)C1=O (stereo not given)	inactive	
CCOC(=O)C1(CC2CCCCO2)CCN(Cc2c(C)cc(C)cc2-n2cccn2)CC1 (stereo not given)		75% (active)
Cc1ccc(Cl)cc1NC(=O)CNCC(c1ccccc1)N(C)C (stereo not given)	inactive	
CCOC(=O)C1(CCOc2ccccc2)CCN(Cc2ccc3c(c2)OCCO3)CC1	inactive	
CCOc1ccccc1CN1CCNC(=O)C1CC(=O)N(C)CCc1ccccn1 (stereo not given)		235% (active)
CN(CCc1ccccn1)C(=O)CC1C(=O)NCCN1Cc1ccccc1C(F)(F)F (stereo not given)		178% (active)
Cc1ccc(C)c(OCCCCCn2ccnc2)c1		174% (active)
O=C(C1CCCN(Cc2ccccc2F)C1)N1CCc2ccccc2C1 (stereo not given)		96% (active)
CCOC(=O)C1(CCCc2ccccc2)CCN(Cc2cn(CC)nc2C)CC1		153% (active)
NCCSc1c(-c2ccc(Cl)cc2)[nH]c2ccccc12		116% (active)
CN(C)CCCN(C(=O)c1ccc(C(=O)c2ccccc2)cc1)c1nc2ccc(F)cc2s1		83% (active)
COc1ccc(-c2nn(-c3ccccc3)cc2CNCc2cccnc2)c(F)c1		224% (active)
Cc1cc(Br)ccc1OCCn1ccnc1	inactive	
C=CCn1c(CCNC(=O)C(C)(C)C)nc2ccccc21		151% (active)
Cc1cc(Cl)cc(C)c1OCCCCn1ccnc1		98% (active)

Compound	outcome	activation
Cc1sc2nc(CSc3ccccc3)nc(NCCN(C)C)c2c1C		173% (active)
CCN1CCN(c2c(S(=O)(=O)c3ccc(C)c(C)c3)cnc3ccc(F)cc23)CC1		106% (active)
Cc1ccc(C)c(OCCCCn2ccnc2)c1		111% (active)
Cc1ccccc1NC(=S)NCCc1ccccn1		143% (active)
CN(C)C(CNC(=O)Cc1cccc(C(F)(F)F)c1)c1ccco1 (stereo not given)		83% (active)
CCOc1ccccc1CN1CCNC(=O)C1CC(=O)NCCc1ccccn1 (stereo not given)	inactive	
CCOc1ccc2ncc(C(=O)c3ccc(OC)cc3)c(N3CCN(CC)CC3)c2c1		196% (active)
Cc1cc(NC(=O)CN2CCc3ccccc3C2)nc2c1c(=O)oc1ccccc12	inactive	
Cc1ccccc1C(=O)NNC(=S)NC(=O)c1ccccc1		215% (active)
CCOC(=O)C1CCCN(C(c2ccccn2)c2c(C)[nH]c3ccccc23)C1 (stereo not given)		208% (active)
COc1cc(/C=C/C(=O)c2ccc3c(c2)OCO3)cc(Cl)c1O		113% (active)
CN(C)C(CNC(=O)/C=C/c1cccc(Cl)c1)c1ccccc1 (stereo not given)		148% (active)
COc1ccc(C(=O)NC(=S)NNC(=O)c2c(-c3ccccc3)noc2C)cc1		100% (active)
O=S(=O)(c1ccc(Cl)cc1)N1CCN2CCCC2C1 (stereo not given)		103% (active)
Cc1ccc(-n2cc(CNCC3CC(=O)N(C4CC4)C3)c(-c3cccc(C)c3)n2)cc1 (stereo not given)		165% (active)
CCCCCSc1nnc2c(n1)OC(c1cccn1C)N(C(C)=O)c1ccccc1-2 (stereo not given)	inactive	
CCCCC(c1nnnn1CC1CCCO1)N1CCN(c2nc3ccccc3s2)CC1 (stereo not given)		88% (active)
CCN(CCCNS(=O)(=O)c1cc(-c2cc(C)no2)ccc1C)Cc1ccccc1		171% (active)
COc1ccc(-c2nc(CN3CCC(C(=O)NC4CCCC4)CC3)c(C)o2)cc1OC		152% (active)
CCN(CC)CCSc1nc2ccc(OC)cc2[nH]1		90% (active)
